Compound activity: PubChem, National Center for Advancing Translational Sciences (NCATS)
Hits are enriched below; roughly 3.6% of the tested compounds scored in any of these assays.
Sfp inh: blocks B. subtilis Sfp PPTase activity | AID 1490 | Q9F4F7 | Biochemical Sfp PPTase activity, qHTS | Potency, µM, without a hit: largest response in the series, negative = inhibition, actives largely listed as inhibitors | 310,000 tested, 3.5% active;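 also: the enzyme is Sfp with the accession as filed and its product quenches rhodamine fluorescence; 0% = enzyme reaction without inhibitor and -100% = no enzyme wells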
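Sfp 15 nM + cpd, 15 min RT; start w/ rhodamine-CoA 5 uM, BHQ-2-YbbR 12.5 uM (final); 50 mM Hepes pH 7.6, 10 mM MgCl2, 0.01% NP-40, 0.01% BSA; read 525/598 nm at 0 and 30 min.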
Epigenetic derep: epigenetic control regulation, reporter derepression; 280,000 tested, 0.2% active; Potency, µM (titrated, usually from 53.9 µM), for inactives: top-dose GFP activation, actives largely listed as activators; murine LDR cells, GFP reporter derepression, 30 h; also: % of control where 0% means no effect; nearly all actives have a fitted effect of over 60% in size
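GFP-positive cell count by laser-scanning cytometry (objects 20–120 um) after 30 h, 37 C compound exposure of murine LDR cells; reporter is CMV-GFP integrated at a silenced locus, inducible by HDAC or DNMT inhibitors.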
IMPase Li inh: cell-permeable IMPase inhibitors with lithium potentiation. Potency, µM (series often up to 59.4 µM), for the others: at the highest dose activity, negative = IMPase inhibition, actives largely listed as inhibitors. 210,000 tested, 0.35% active. CHO-M1 cells, IP1 TR-FRET (IP-One), carbachol + lithium;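 also: IP1 builds up when IMPase is blocked and the TR-FRET signal falls; plate controls were basal vehicle for no effect and high inhibitor control for full effect; nearly all actives have a fitted effect of over 50% in size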
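IP1 accumulation measured by competitive TR-FRET in lysed CHO-M1 cells after 30 min compound exposure at 37C, with a small lithium addition to potentiate weak responses. Hill-equation AC50 from ratio and donor-channel data.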
KDM4E inh: blocks human JMJD2E demethylase activity; Potency, µM (doses to about 57.1 µM), for the others: at the highest dose activity change, negative = inhibition, usual class: inhibitors; B2RXH2; AID 2147; 230,000 tested, 1.6% active; JMJD2E catalytic domain, FDH-coupled NADH fluorescence (FDH is formaldehyde dehydrogenase);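 also: 0% = wells with enzyme and -100% = buffer wells without enzyme; nearly all actives have a fitted effect of over 50% in size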
Target sequence (B2RXH2 1-337 limits assumed): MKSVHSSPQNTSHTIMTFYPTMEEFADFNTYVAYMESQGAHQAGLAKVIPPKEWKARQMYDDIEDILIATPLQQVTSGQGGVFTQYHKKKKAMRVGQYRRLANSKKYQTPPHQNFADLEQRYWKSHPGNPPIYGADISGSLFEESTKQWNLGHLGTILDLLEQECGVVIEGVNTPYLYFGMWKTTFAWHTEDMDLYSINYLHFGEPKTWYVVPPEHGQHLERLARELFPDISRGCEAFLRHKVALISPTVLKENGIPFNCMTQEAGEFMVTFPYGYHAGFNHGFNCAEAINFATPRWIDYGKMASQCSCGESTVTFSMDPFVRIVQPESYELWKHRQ
NPSR antag: antagonists of human neuropeptide S receptor cAMP signaling; Potency, µM (titrated, usually from 38.3 µM), for inactives: at the top dose activity change, negative = inhibition, actives largely listed as inhibitors; 220,000 tested, 1% active; Q6W5P4; CHO-NPSR cells, cAMP TR-FRET, antagonist mode; AID 1461; also: % is scaled to controls: 0 for no effect and ±100 for the full control effect; nearly all actives have a fitted effect of over 50% in size
Target sequence (Q6W5P4 whole entry, looked up): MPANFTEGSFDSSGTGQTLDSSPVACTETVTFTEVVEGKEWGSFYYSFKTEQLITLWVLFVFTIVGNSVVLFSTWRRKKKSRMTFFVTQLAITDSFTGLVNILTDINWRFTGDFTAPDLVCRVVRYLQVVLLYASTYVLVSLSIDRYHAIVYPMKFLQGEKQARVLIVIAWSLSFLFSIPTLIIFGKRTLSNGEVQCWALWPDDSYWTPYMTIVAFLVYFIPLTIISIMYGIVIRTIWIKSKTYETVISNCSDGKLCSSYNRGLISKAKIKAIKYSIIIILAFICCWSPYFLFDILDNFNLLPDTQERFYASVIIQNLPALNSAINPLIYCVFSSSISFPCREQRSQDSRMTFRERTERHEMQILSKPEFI
KAT2A inh: GCN5L2 (KAT2A) acetyltransferase inhibition. Q92830. GCN5L2 HAT assay, ThioGlo1 CoA-SH fluorescence. Potency, µM (doses to about 58.9 µM), inactives show at the highest dose activity change, negative = inhibition, usual class: inhibitors. 390,000 tested, 0.21% active; also: % is scaled to controls: 0 for no effect and ±100 for the full control effect
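GCN5L2 (20 nM) in 50mM HEPES pH 7.5, 0.1mM EDTA, 0.01% Tween-20 preincubated 15 min with compounds at room temperature. Reaction started with H3(1-25) 75uM, acetyl-CoA 70uM, ThioGlo1 50uM; CoA-thiol fluorescence (Ex340/Em540) read at 0 and 20 min.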
* marks the source's active call; other numbers are inactive results; ? = inconclusive; / = no result given; ! = not active in a repeat; [ ] = remark or other dose. Unless noted, calls follow the shape of the dose curve; as a rule, active = well fitted curve in the direction sought with a large enough effect; inconclusive = small, poorly fitted or top-dose-only effect, or another doubt; inactive = no such curve, though single readings can be large; an effect the other way counts as inactive or inconclusive. Potency is read from the fitted curve at half-maximal effect.

SMILES	Sfp inh	Epigenetic derep	IMPase Li inh	KDM4E inh	NPSR antag	KAT2A inh
CC(C)NC(=O)Nc1cccs1	79.4µM*	1.0%	-0.1%	-0.2%	-3.9%[46.1 µM]	-0.5%
Cc1cccc(NC(=O)CN2C(=O)S/C(=C\c3ccc(-c4cccc(C(=O)O)c4C)o3)C2=O)c1	-16.7%	-0.3%	2.3%	?	-50.6%	-9.9%
CCOC(=O)C(C(=O)OCC)C(C(=O)OCC)N1CCOCC1 (stereo unspecified)	22.4µM*	0.0%	31.7%[38.3 µM]	-9.1%	?	-8.5%
COc1cccc(O)c1CN1CCC(C(=O)Nc2ccc(-c3cccc(C)c3)cc2)CC1	79.4µM*	/	/	/	/	-9.7%
CC(C)(C)c1ccc(Oc2nc3ccccn3c(=O)c2/C=C(\C#N)c2nc3ccccc3[nH]2)cc1	/	25.1µM*	/	/	/	8.4%
NNc1ccc(Cl)nn1	44.7µM*	0.0%	/	-11.9%	-16.8%	-6.3%
Oc1ccc(/C=N/N=C(c2ccccc2)c2ccccc2)c(O)c1O	2.82µM*	0.0%	3.8%	14.1µM*	-47.3%	-24.8%
CC(C)(C[C@@]1(C)NC(=O)NC1=O)OCc1ccccc1	/	/	-7.4%	/	/	/
O=c1cc(O)n(-c2ccccc2)c(=S)[nH]1	35.5µM*	0.1%	1.1%	-10.7%	-1.0%[46.1 µM]	0.8%
C1CCC(NC(=NC2C3CC4CC(C3)CC2C4)N2CCOCC2)CC1 (stereo unspecified)	14.8%	0.0%	17.8%	/	/	6.9%
COc1ccc(CCNC(=O)CN2CCCc3ccccc32)cc1OC	1.8%	3.1%	1.5%[38.3 µM]	-1.3%	-9.2%[46.1 µM]	-0.3%
COC(=O)[C@@H]1[C@@H]2C[C@H]3c4[nH]c5cc(OC)ccc5c4CCN3C[C@@H]2C[C@H](OC(=O)c2cc(OC)c(OC)c(OC)c2)[C@H]1OC	8.8%	7.9%[16.9 µM]	-6.8%	10µM*	/	-2.9%[21.4 µM]
COc1cccc(CN2CCC(N(CCc3ccccc3)Cc3ccccc3)CC2)c1OC	39.8µM*	0.0%	13.5%	?	-40.2%	0.8%
CCc1nc(SCC(=O)c2ccc(C)c(C)c2)n[nH]1	79.4µM*	-0.9%	1.9%[38.3 µM]	?	-11.1%[46.1 µM]	-17.0%
C[C@H](NC(=O)[C@@H](Cc1c[nH]c2ccccc12)NC(=O)[C@@H](N)Cc1cnc[nH]1)C(=O)N[C@@H](Cc1c[nH]c2ccccc12)C(=O)N[C@H](Cc1ccccc1)C(=O)N[C@@H](CCCCN)C(N)=O	22.3%	/	/	/	/	-28.0%
COc1ccc(Cn2c(=O)n(-c3ccc(F)c(Cl)c3)c(=O)c3c2c2cc(OC)ccc2n3C)cc1	/	0.4%	/	/	/	-6.2%
CCO/C(C)=N/n1c2nc3ccccc3nc2c2c(=O)n(Cc3ccccc3Cl)c(C)nc21	-5.2%	7.3%	-0.8%[38.3 µM]	-19.1%	-23.1%[46.1 µM]	-3.9%
O=C(O)c1c[nH]c(=S)n1-c1ccc(F)cc1	11.2µM*	-0.5%	-15.3%[38.3 µM]	-8.8%	4.5%[46.1 µM]	?
O=C(N/N=C/c1cc(Cl)ccc1O)c1ccccc1Br	3.7%	3.8%	2.5%	11.2µM*	-24.1%	-10.3%
CCCCn1c(NC(=O)c2ccccc2Cl)c(C#N)c2nc3ccccc3nc21	6.9%	-1.1%	-22.1%[38.3 µM]	?	10µM*	-11.3%
CCc1cccc2c3c([nH]c12)[C@@](CC)(CC(=O)O)OCC3	18.9%	0.0%[16.9 µM]	10.0%	0.8%[25.5 µM]	/	12.6µM*
Cc1ccc(S(=O)(=O)c2cn(Cc3cccc(F)c3)c3cc(N4CCCC4)c(F)cc3c2=O)cc1	/	0.0%	/	/	/	-5.1%
O=C(O)CC(CCc1ccccc1)OC1OC(CO)C(O)C(O)C1O (stereo unspecified)	-8.0%	0.0%	/	25.1µM*	10.5%	-22.9%
Cc1ccc(NC(=O)c2cccn2-c2nnc(N3CCCCC3)s2)cc1Cl	/	-3.1%	/	/	/	-18.9%
O=C(Cc1ccccc1)NNC(=O)c1cnccn1	35.5µM*	-3.2%	-5.3%	-12.3%	32.9%	-2.9%
SMILES	Sfp inh	Epigenetic derep	IMPase Li inh	KDM4E inh	NPSR antag	KAT2A inh
COCCn1c(=O)c(-c2ccc(F)cc2)nc2cnc(N(C)C)nc21	10.7%	/	-29.5%	/	/	-9.7%
COC(=O)c1c(NC(=O)c2cccc([N+](=O)[O-])c2)sc(C(N)=O)c1C	44.7µM*	1.4%	0.4%	3.1%	-14.4%	-7.4%
CCCN1C/C(=C/c2cccc([N+](=O)[O-])c2)C(=O)/C(=C/c2cccc([N+](=O)[O-])c2)C1	11.8%	?	-23.3%[38.3 µM]	-0.6%	-27.2%[46.1 µM]	-0.6%
CCCCc1cc2c(cn1)=C(OC(=O)C1CCCC1)C(C)(OC(=O)CC)C(=O)C=2 (stereo unspecified)	9.6%	/	6.7%	13.6%[11.4 µM]	/	/
COc1ccc(CNC(=O)Nc2cccs2)cc1OC	25.1µM*	0.0%	-4.1%[38.3 µM]	7.0%	-9.0%[46.1 µM]	-26.7%
C#CCN1C(=O)S/C(=C\c2ccc(-c3ccc(Cl)c(C(=O)O)c3)o2)C1=O	-8.8%	/	/	/	/	-16.3%
CN=c1scc(C)n1/N=C/c1ccc(O)cc1	-4.8%	0.0%	5.8%[38.3 µM]	-3.2%	-17.5%[46.1 µM]	-4.5%
O=C(N/N=C\c1cc(Br)c(Br)o1)c1cncc(Br)c1	-12.9%	-1.0%	7.1%	-1.0%	7.3%	31.9%
COc1nc(/C(N)=N/O)nc(N2CCCCC2)n1	79.4µM*	0.0%	10.3%[38.3 µM]	-5.0%	-4.3%[46.1 µM]	-9.3%
COc1ccc(Cl)cc1NC(=S)N(CCCN1CCOCC1)Cc1cn(C)c2ccccc12	12.6µM*	-0.9%	8.9%	-12.6%	-30.4%	-4.5%
COc1ccc(C(=O)/C=C/C(=O)N(CC(=O)NC2CCCCC2)Cc2ccccc2)c(O)c1	1.78µM*	3.3%	28.5%	-0.8%	?	-8.5%
CCCCCN1C(C(=O)c2ccccc2)=C(NC(=O)c2ccc(OC)cc2)c2ccccc2S1(=O)=O	/	-1.0%	/	/	/	-3.4%
C=CCNC(=O)c1ccccc1NC(=O)c1ccccc1SC	20µM*	12.8%	-6.1%	-4.8%	9.6%	-5.1%
CNC(=S)NNc1ccccc1[N+](=O)[O-]	2.51µM*	-1.1%	-11.8%	5.5%	12.9%	-8.7%
CCCC[C@@H](C=O)NC(=O)[C@H](CC(C)C)NC(=O)OCc1ccccc1	2.2%	5.3%	22.5%	/	/	-15.1%
N#CC1=C(N)Oc2n[nH]c(-c3cccs3)c2C1c1ccoc1 (stereo unspecified)	-2.0%	-1.1%	5.6%[38.3 µM]	-22.9%	-10.4%[46.1 µM]	-0.8%
COc1ccc(Nc2nc(N3CCCCC3)c3ccccc3n2)cc1	50.1µM*	-0.3%	21.2%[38.3 µM]	-2.1%	?	-29.8%
Cc1c(NC(=S)N/C(=N/S(=O)(=O)c2ccc(Cl)cc2)c2ccccc2)c(=O)n(-c2ccccc2)n1C	35.5µM*	0.9%	/	5.4%	4.6%	-0.5%
N#C/C(=C\c1ccc(N2CCOCC2)o1)C(=O)NC1CCCCC1	44.7µM*	4.5%	/	-9.3%	?	-5.2%
